# From PubChem
# NPR1 antag – human Npr1 receptor antagonism. HEK293 hNpr1 GloSensor cGMP, ANP-stimulated luminescence. Potency, µM (series often up to 46.3 µM), for inactives: top-dose activity change, negative = inhibition, actives largely listed as inhibitors. 76,000 compounds, 1.6% hits; calls by dose curve; further: nearly all actives have a fitted effect of over 60% in size
#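 HEK293 cells stably expressing human Npr1 and cGMP GloSensor pGS-40F, loaded 2 h with 2% GloSensor reagent, given compound 30 min at room temperature. Luminescence read before and 20 min after 0.1 nM hNppA.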
# 3T3 cytotox – NIH 3T3 cell cytotoxicity; Potency, µM (highest dose often 96.7 µM), for the others: top-dose activity change, negative = cytotoxicity, actives largely listed as inhibitors; NIH 3T3 viability, CellTiter-Glo ATP luminescence, 48-72 h; 94,000 compounds, 4.3% hits; further: nearly all actives have a fitted effect of over 55% in size
#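 Cells were seeded at 400 per well, treated with pin-transferred compound, and kept 48 or 72 hr at 37 °C before CellTiter-Glo addition and luminescence imaging of cellular ATP.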
# HEK293 tox – kills HEK 293 cells; 94,000 compounds, 6.6% hits; HEK 293 viability, ATP luminescence (CellTiter-Glo), 48-72 h; Potency, µM (highest dose often 115 µM), for the others: top-dose activity change, negative = cytotoxicity, most hits filed as inhibitors; further: nearly all actives have a fitted effect of over 60% in size
#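 ATP-coupled CellTiter-Glo luminescence served as viability read-out, recorded 10 min after reagent addition at room temperature. HEK 293 cells, 250 cells/well, had been incubated with pintool-transferred compound for 48 or 72 hr at 37 degree Celsius.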
# Luciferase inh – inhibitors of firefly (Photinus pyralis) luciferase | P08659 | purified P. pyralis luciferase, luminescence, biochemical | Potency, µM (titrated, usually from 115 µM), hits mostly inhibitors | 76,000 compounds, 2.5% hits | AID 1347043; further: nearly all actives have a fitted effect of over 65% in size
# Target sequence (P08659 whole entry, looked up): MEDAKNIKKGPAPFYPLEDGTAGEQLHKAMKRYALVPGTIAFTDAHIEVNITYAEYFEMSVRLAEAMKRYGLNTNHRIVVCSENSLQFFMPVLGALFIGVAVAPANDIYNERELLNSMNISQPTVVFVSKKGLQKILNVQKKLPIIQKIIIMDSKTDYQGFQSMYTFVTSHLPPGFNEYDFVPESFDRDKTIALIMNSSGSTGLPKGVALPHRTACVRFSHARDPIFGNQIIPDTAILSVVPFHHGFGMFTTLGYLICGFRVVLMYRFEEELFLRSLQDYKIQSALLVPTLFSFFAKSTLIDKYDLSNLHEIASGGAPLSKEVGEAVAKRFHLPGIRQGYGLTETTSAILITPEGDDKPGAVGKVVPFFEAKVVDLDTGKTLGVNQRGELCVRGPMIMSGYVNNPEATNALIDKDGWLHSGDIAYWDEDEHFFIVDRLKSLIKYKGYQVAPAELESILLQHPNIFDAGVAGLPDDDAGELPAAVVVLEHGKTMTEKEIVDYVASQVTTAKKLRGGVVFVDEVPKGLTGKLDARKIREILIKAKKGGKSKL
#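 Luminescence read by CCD imager after adding enzyme (10nM final) to wells holding compound, titrated in qHTS. Substrates 10uM each D-luciferin and ATP; buffer 50mM Tris acetate pH 7.5, 10mM Mg acetate, Tween-20, BSA.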
# GPT2 inhibitor – GPT2 alanine aminotransferase inhibition; 100,000 compounds, 0.25% hits; Recombinant GPT2, coupled pyruvate oxidase/HRP Amplex Red fluorescence; Potency, µM (top dose mostly 57.7 µM), without a hit: at the top dose activity change, negative = inhibition, most hits filed as inhibitors; AID 1671188; further: nearly all actives have a fitted effect of over 60% in size
#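 Recombinant GPT2 (10ng/uL) with 250uM a-KG and 2mM L-alanine, 30 min at room temperature, in HEPES pH 7.5 buffer. Pyruvate detected by pyruvate oxidase/HRP/Amplex Red fluorescence after 30 min in the dark; AOA (50uM) as positive control.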
# An asterisk follows results filed as active; i = inactive; ? = inconclusive; . = no result shown; [ ] = dose if it differs, or a comment. The list is not random: actives were taken first. Their share in the collection is about 10%. Unless noted, the call rests on the fitted dose curve; in most records, active means well fitted curve in the direction sought with a large enough effect; inconclusive means small, poorly fitted or top-dose-only effect, or another doubt; inactive means no such curve, though single readings can be large; an effect the other way counts as inactive or inconclusive. On the % scale 0 is the no-effect control and ±100 the full control effect; potency means the concentration at half of the fitted maximal effect.
SMILES,NPR1 antag,3T3 cytotox,HEK293 tox,Luciferase inh,GPT2 inhibitor
COc1ccc(C(=O)N2CCC(N3CC4CC(C3)[C@H]3CCCC(=O)N3C4)CC2)cc1 (stereo partly drawn),1%,0%,0%,i,i
COCCN1C[C@H]2CN(C)c3ccccc3[C@@H]2N(C(=O)c2ccc(OC)cc2)CCC1=O,.,-18%[46.1 µM],?,.,i
Cc1cccc(-c2cccc(CN3CCCC(C(=O)N4CCN(C)CC4)C3)c2)c1 (stereo not drawn),.,?,25µM*,.,-5%
COC[C@@H]1CN(C(=O)CCc2cccc(OC)c2)C[C@H]1c1ccncc1,-3%,2%,i,i,-4%
O=[S+]([O-])(NC1CCN(Cc2ccc(-c3ccsc3)cc2)C1)c1cccs1 (stereo not drawn),.,35µM*,40µM*,.,-1%
COc1ccc(-c2noc(Nc3ccc(OC)cc3OC)n2)cc1,-2%,-29%,?,25µM*,i
O=C(Nc1ccncc1)c1ccnc(-c2nnc3ccc(N4CCOCC4)nn23)c1,4%[70.6 µM],89µM*,-6%[172 µM],i,?
CCC1=C(C(=O)OC)C(c2ccccc2)N2C(CC(=O)N(C)Cc3ccccc3)=CSC2=N1 (stereo not drawn),-22%,?,?,i,-14%
Cc1ccccc1Nc1cnc2ccc(N3CCOCC3)nn12,?,?,56µM*,i,?
FC(F)(F)c1ccc(-c2cnc([C@@H]3COCCN3Cc3ccccn3)[nH]2)cc1,-6%[70.6 µM],40µM*,56µM*,i,-13%[88.5 µM]
COc1ccccc1CNC(=O)C1CCCN(Cc2cccc(-c3ccc(F)cc3F)c2)C1 (stereo not drawn),.,?,?,.,i
O=C(c1ccc(-c2cccc(O)c2)nc1)N1CCCN(c2ncccn2)CC1,-2%,-33%,?,i,-8%
CCN1CCN(c2ccc(Nc3cc(N(C)C(=O)Nc4c(Cl)c(OC)cc(OC)c4Cl)ncn3)cc2)CC1,.,.,.,.,8.9µM*
CN(CC(=O)N1CCC(CCOc2ccccc2F)C1)S(=O)(=O)c1cccs1 (stereo not drawn),-16%,?,50µM*,i,-7%
Cc1ccccc1N(C)C1CN(Cc2ccc(C(F)(F)F)cc2)C1,.,?,100µM*,.,3%
COCCn1cnc2ccc(-c3ccccc3)nc2c1=O,7%[70.6 µM],?,3%[230 µM],?,i
CCN(C(=O)c1cc(-c2ccccc2C(F)(F)F)nc2c1cnn2C)c1ccccc1,.,?,25µM*,.,.
COc1ccc(/C=C/CN2CCC(CCC(=O)Nc3ccccc3Cl)CC2)cc1,1%,79µM*,?,i,-9%
c1cnc2nc(-c3c[nH]c4ccccc34)[nH]c2c1,-25%[70.6 µM],?,?,45µM*,-4%[88.5 µM]
Cc1ccccc1C(=O)NC[C@@H]1CC[C@H]2C[C@@H]1C2(C)C,-5%[70.6 µM],?,?,i,i
COc1ccccc1CN1CCC2(CC1)OC(=O)N(Cc1ccccc1F)C2(C)c1ccccc1 (stereo not drawn),-3%,28µM*,35µM*,i,-10%
Cn1ncc2c(C(=O)NCc3ccc(C(F)(F)F)cc3)cc(-c3ccc(Cl)cc3Cl)nc21,.,?,?,.,3%
COc1ccc(-c2cc(N3CCC(NC(=O)c4cc(C)ccc4C)C3)n[nH]2)cc1 (stereo not drawn),-11%,?,?,i,-18%
COc1ccccc1CC(=O)NCc1nnc2cc(-c3nc(C4CC4)no3)ccn12,-6%,-14%,-18%,i,i
Cn1ncc2c(C(=O)Nc3cccc(C(F)(F)F)c3)cc(-c3ccccc3C(F)(F)F)nc21,.,28µM*,22µM*,.,.
SMILES,NPR1 antag,3T3 cytotox,HEK293 tox,Luciferase inh,GPT2 inhibitor
CC(=O)N(C)C1CCCc2ccccc21 (stereo not drawn),17%[70.6 µM],3%[174 µM],-3%[230 µM],i,-13%[88.5 µM]
Cc1nn2c(c1-c1cccnc1N1CCOCC1)N(CCC(C)C)CCC2,-25%[70.6 µM],?,40µM*,i,-20%[88.5 µM]
COc1ccc(CN2Cc3[nH]nc(-c4cnc(OC)nc4)c3CC2=O)cc1,-12%[70.6 µM],8.9µM*,-35%[172 µM],i,-14%[88.5 µM]
O=[S+]([O-])(c1ccccc1)N1CC2(COCCN(Cc3ccc(Cl)cc3)C2)C1,-9%[70.6 µM],?,?,i,2%[88.5 µM]
COCCCNC(=O)c1cnc2c(c1)N(C(=O)Cc1ccc(C(C)C)cc1)CCC2,-2%[70.6 µM],-24%[138 µM],71µM*,i,-14%[88.5 µM]
COc1ccc(C(=O)N2CCCCCCNC(=O)[C@@H]3C[C@@H](c4nc(-c5cccnc5)no4)C[C@@H]32)cn1,-4%,-32%,-31%,i,2%
Cc1nn(-c2ccc(C(F)(F)F)cc2)c(C)c1[C@@H]1C=C[C@@H](NC(=O)NC(C)C)C1,?,?,35µM*,14µM*,?
COc1ccc(-c2cc(N3CCCN(C(=O)c4ccc(C(C)(C)C)cc4)CC3)n[nH]2)cc1,-1%,?,40µM*,i,0%
COCCc1noc(C2Cc3ccccc3N2C(=O)Nc2cc(OC)cc(OC)c2)n1 (stereo not drawn),-2%,-8%,-7%,i,-3%
O=C1NC2(CCN(CC3CCCCC3)C2)Oc2ccccc21 (stereo not drawn),6%[70.6 µM],?,63µM*,i,i
Cc1nn(-c2ccccc2)c2c1C(C(C)C)N(C1CCN(C(=O)c3ccc(Cl)cc3)CC1)C2=O (stereo not drawn),.,?,25µM*,.,.
COC(=O)[C@@H]1Cc2nc[nH]c2CN1Cc1cc2ccccc2o1,4%[70.6 µM],1%[174 µM],-2%[172 µM],i,-1%[88.5 µM]
c1ccc(-c2cc3c(cn2)CN(Cc2c[nH]c4ccccc24)CCN3)cc1,-9%[70.6 µM],?,45µM*,?,4%[88.5 µM]
O=C(NCCc1ccncc1)C1CN(C(=O)c2ccc(F)cc2)CC12CCOCC2 (stereo not drawn),4%,i,-4%,i,-12%
Cc1cnc(C(=O)NC2C[C@H]3CC[C@@H](C2)N3C(=O)c2ccccc2C)cn1 (stereo partly drawn),9%,-11%,1%,i,-29%
CCCN(C)c1nccnc1OC1CCN(C(=O)c2ccccc2OC)C1 (stereo not drawn),-9%,?,?,?,i
CCc1ccc([S+](=O)([O-])c2nnn3c2nc(NCCCOC(C)C)c2ccccc23)cc1,.,-10%,0%,.,-8%
Cc1ccccc1N(C)C1CN(Cc2cccnc2)C1,.,-25%[138 µM],?,.,i
CCc1cc(=O)n(CC(=O)Nc2ccc(OC)c(OC)c2)c(-c2ccccc2)n1,-20%,?,?,i,i
COc1cc(OC)c(NC(=O)Cn2nc3n(c2=O)CCCCC3)cc1Cl,2%,-10%,6%,i,-9%
COc1cccc(CNC(=O)[C@@H]2C[C@@H](O)CN2C2CCN(C(=O)c3ccc(OC)cc3OC)CC2)c1,1%,-12%,3%,i,i
